For assay [1], the target named is T1, Inhibitor of nuclear factor kappa-B kinase subunit epsilon (Homo sapiens) (UniProt Q14164).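 Also: reported values are averaged percent inhibition figures against human IKKε.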
T1 sequence (whole entry): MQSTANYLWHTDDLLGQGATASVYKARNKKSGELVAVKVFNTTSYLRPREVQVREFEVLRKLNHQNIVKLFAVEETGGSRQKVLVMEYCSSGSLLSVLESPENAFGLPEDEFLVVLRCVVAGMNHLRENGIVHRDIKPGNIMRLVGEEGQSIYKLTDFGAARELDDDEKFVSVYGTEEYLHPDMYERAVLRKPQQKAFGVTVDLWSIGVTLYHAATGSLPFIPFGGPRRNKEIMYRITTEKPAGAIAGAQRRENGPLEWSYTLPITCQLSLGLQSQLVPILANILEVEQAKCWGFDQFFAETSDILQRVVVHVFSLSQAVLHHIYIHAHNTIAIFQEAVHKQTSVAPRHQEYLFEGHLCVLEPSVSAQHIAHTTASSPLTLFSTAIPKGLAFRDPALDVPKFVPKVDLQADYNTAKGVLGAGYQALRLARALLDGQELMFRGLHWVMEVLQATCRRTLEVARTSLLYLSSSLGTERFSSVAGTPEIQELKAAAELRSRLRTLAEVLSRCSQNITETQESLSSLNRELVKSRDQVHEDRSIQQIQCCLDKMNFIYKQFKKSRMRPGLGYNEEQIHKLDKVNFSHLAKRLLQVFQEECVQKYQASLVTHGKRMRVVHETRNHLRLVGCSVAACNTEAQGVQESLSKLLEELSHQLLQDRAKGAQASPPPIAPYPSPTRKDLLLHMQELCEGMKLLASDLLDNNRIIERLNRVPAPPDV
The following applies: at 1 µM.

The target in assay [2] is T2, Serine/threonine-protein kinase Nek1 (Homo sapiens) (UniProt Q96PY6).
T2 sequence (whole entry): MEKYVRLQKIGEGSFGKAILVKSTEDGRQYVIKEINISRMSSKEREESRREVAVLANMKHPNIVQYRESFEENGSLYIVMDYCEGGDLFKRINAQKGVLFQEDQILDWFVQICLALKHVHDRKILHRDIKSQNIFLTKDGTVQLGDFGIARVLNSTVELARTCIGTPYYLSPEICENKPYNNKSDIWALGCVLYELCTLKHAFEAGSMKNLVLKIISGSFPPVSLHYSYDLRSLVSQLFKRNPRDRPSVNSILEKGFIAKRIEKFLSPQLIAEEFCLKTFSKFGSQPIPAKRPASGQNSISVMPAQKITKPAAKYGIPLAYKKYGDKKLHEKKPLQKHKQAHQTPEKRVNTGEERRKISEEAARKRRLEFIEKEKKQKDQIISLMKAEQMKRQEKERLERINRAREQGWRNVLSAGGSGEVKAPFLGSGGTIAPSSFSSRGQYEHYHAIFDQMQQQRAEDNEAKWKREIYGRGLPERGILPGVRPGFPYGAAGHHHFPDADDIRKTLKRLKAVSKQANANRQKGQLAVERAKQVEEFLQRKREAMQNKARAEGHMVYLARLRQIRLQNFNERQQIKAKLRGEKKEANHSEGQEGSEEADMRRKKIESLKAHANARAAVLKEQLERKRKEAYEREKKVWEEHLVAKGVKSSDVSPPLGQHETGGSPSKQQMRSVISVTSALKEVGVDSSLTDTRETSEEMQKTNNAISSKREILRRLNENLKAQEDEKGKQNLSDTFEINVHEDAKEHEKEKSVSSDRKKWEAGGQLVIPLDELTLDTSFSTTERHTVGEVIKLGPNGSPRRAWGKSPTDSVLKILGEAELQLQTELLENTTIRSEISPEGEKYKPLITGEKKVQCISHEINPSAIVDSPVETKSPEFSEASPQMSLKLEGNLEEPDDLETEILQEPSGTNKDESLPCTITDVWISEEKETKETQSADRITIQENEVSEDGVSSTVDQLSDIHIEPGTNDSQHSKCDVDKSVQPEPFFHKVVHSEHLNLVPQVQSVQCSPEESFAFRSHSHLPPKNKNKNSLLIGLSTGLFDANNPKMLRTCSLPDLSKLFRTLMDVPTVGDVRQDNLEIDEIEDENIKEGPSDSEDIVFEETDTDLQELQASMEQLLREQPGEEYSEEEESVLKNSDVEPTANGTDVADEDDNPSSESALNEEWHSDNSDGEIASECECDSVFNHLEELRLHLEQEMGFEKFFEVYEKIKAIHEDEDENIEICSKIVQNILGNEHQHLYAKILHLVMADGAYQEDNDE
The following applies: at 0.1 µM.

For assay [3], the target named is T2, Serine/threonine-protein kinase Nek1 (Homo sapiens). The following applies: at 1 µM.
Assay [4] addresses T3, Serine/threonine-protein kinase Nek2 (Homo sapiens) (UniProt P51955).
T3 sequence (whole entry): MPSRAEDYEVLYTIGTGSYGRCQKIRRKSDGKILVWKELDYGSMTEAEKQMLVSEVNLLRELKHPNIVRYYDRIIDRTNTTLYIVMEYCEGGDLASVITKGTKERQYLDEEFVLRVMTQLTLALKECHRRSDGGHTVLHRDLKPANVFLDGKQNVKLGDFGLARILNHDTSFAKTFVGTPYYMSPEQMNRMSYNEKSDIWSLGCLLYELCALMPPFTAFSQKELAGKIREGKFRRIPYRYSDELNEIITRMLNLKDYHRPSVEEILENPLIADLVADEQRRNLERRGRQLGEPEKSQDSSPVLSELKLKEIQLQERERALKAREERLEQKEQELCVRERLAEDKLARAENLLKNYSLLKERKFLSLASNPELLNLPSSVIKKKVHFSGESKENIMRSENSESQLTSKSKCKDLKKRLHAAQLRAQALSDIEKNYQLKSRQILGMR
The following applies: at 0.1 µM.

The target in assay [5] is T3, Serine/threonine-protein kinase Nek2 (Homo sapiens). The following applies: at 1 µM.
The target in assay [6] is Serine/threonine-protein kinase Nek6 (Homo sapiens) (UniProt Q9HC98). The following applies: at 0.1 µM.
Serine/threonine-protein kinase Nek6 (Homo sapiens), sequence (Q9HC98 whole entry): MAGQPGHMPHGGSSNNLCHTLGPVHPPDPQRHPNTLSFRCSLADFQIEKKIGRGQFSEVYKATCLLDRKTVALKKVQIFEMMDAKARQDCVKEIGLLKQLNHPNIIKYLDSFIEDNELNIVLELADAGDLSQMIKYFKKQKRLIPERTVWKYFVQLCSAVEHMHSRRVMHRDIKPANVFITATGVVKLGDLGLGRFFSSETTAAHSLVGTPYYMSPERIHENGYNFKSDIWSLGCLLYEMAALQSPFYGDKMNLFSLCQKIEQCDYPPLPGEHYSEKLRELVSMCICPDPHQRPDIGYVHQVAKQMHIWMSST
Assay [7] has the same target. The following applies: at 1 µM.
The target of assay [8] is Serine/threonine-protein kinase Nek7 (Homo sapiens) (UniProt Q8TDX7). The following applies: at 0.1 µM.
Serine/threonine-protein kinase Nek7 (Homo sapiens), sequence (Q8TDX7 whole entry, looked up): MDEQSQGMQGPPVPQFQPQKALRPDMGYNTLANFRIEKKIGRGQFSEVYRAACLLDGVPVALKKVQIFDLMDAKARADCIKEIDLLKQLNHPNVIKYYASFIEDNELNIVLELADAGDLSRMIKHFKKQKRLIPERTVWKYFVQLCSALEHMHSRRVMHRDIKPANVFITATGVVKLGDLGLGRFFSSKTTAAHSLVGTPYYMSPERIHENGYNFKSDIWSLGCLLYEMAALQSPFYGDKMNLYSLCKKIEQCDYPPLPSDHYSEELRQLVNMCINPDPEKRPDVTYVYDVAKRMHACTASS
Assay [9] shares this target. The following applies: at 1 µM.
The target in assay [10] is T4, Serine/threonine-protein kinase Nek9 (Homo sapiens) (UniProt Q8TD19).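 Also: reported value is the mean percent inhibition of NEK9.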
T4 sequence (whole entry): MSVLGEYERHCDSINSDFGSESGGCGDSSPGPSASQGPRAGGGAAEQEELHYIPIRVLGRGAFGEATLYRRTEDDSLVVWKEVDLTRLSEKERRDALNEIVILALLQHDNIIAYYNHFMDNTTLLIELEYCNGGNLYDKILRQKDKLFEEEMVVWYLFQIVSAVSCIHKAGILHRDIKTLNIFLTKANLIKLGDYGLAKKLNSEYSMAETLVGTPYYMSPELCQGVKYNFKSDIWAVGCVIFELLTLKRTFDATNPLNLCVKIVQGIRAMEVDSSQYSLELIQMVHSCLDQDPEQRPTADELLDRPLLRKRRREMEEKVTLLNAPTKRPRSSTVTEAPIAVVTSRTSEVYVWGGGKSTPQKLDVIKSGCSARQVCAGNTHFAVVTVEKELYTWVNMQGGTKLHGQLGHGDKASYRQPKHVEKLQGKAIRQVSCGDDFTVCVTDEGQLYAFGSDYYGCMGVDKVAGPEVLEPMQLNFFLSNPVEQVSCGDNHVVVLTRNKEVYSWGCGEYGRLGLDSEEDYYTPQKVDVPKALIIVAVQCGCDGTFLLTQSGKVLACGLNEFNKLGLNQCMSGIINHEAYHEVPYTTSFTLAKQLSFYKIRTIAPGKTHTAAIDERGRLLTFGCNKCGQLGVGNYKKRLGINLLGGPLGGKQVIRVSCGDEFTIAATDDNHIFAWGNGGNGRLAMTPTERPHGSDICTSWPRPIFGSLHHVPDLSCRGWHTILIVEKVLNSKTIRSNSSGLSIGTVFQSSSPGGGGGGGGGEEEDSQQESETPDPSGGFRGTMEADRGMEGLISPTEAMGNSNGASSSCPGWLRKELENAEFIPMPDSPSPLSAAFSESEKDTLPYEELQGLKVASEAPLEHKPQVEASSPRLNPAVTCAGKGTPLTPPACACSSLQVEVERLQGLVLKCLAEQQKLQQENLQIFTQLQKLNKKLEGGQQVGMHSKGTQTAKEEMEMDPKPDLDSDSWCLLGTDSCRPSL
The following applies: at 0.1 µM.

`Cc1nn(C)c2cc(N(C)c3ccnc(Nc4cccc(S(N)(=O)=O)c4)n3)ccc12`: the inhibition – broadly, the change of the read-out against control, counted positive when it falls – in [1] is 4.76%; in assay [2], 2.28%; in assay [3] it was 3.95%; in [4], 3.82%; in [5], 5.14%; in assay [6] it was 0.43%. In addition, the inhibition in [7] is 1.3%; in [8], 5.76%; in assay [9] it was 3.53%; in assay [10], 8.48%.

Turning to `COc1cc2ncn(-c3cc(O[C@@H](C)c4ccccc4Cl)c(C(N)=O)s3)c2cc1OC`, the inhibition came to 7.74% in assay [1]; 4.69% in assay [2]; 19.3% in assay [3]; 5.52% in assay [4]; 10.4% in assay [5]; 1.03% in assay [6]. The inhibition in [7] turned out to be 0.67%; in assay [8], 3.47%; in assay [9], 4.57%; in assay [10], 7.99%.

With `CC1=C(C(=O)Nc2ccc3[nH]ncc3c2)C(c2ccc(F)cc2)NC(=O)N1` (stereo not given), the inhibition in assay [1] is 4.43%; in assay [2], 2.09%; in assay [3], 4.56%; in [4] it was 3.07%; in assay [5], 2.73%; in [6] it was 0.8%. Besides, the inhibition in [7] is 0.71%; in [8], 3.54%; in [9], 2.72%; in assay [10], 2.85%.

For `CCn1c(-c2nonc2N)nc2cncc(C(=O)N3CC[C@H](N)C3)c21`, the inhibition was determined as 36.1% in assay [1]; 1.89% in assay [2]; 3.47% in assay [3]; 5.3% in [4]; 6.1% in assay [5]; 0.64% in assay [6]. Further, the inhibition in assay [7] amounted to 5.91%; in assay [8], 6.16%; in assay [9] it was 7.48%; in assay [10], 11.8%.

With `O=C1Nc2ccc(C(=O)c3ccco3)cc2C1=Cc1cc(Cl)c(O)c(Cl)c1`, the inhibition was 52% in assay [1]; 1.66% in [2]; 6.79% in assay [3]; 5.56% in [4]; 3.76% in assay [5]; -0.24% in assay [6]. Further, the inhibition was found to be 0.61% in assay [7], 3.27% in [8], 3.97% in assay [9] and 6.51% in assay [10].

With `O=C1NC(=O)C(c2cccc(Cl)c2)=C1Nc1ccc(O)c(Cl)c1`, the inhibition in [1] is 0.33%; in assay [2], 0.25%; in assay [3], 0.17%; in [4], 1.39%; in assay [5], 1.51%; in [6] it was -0.33%. In addition, the inhibition in assay [7] was -3.08%; in [8], 1.78%; in assay [9], 1.51%; in assay [10], 1.58%.

With `Nc1nc(-c2ccc3c(c2)C(=Cc2cc(Br)c(O)c(Br)c2)C(=O)N3)cs1`, the inhibition was -0.65% in [1]; -0.4% in assay [2]; 2.14% in assay [3]; -0.41% in assay [4]; 2.78% in [5]; -0.92% in assay [6]. In addition, the inhibition is 3.09% in [7], 2.05% in assay [8], -1.46% in [9] and 2.02% in assay [10].

With `CS(=O)(=O)CCN(CC#N)Cc1ccc(-c2ccc3ncnc(Nc4ccc(OCc5cccc(F)c5)c(Cl)c4)c3c2)o1`, the inhibition in assay [1] turned out to be 1.93%; in assay [2], 0.91%; in assay [3], 1.78%; in assay [4] it was 3.59%; in assay [5], 2.16%; in assay [6], 2.16%. Also, the inhibition in [7] is -0.23%; in [8], 2.49%; in assay [9] it was 7.27%; in [10] it was 2.5%.

Regarding `CN1CCC(C(=O)Nc2n[nH]c3nnc(-c4ccccc4)cc23)CC1`, the inhibition in [1] was determined as 6.54%; in [2] it was 2.01%; in assay [3], 4.86%; in assay [4], 5.31%; in assay [5] it was 4.22%; in assay [6] it was 2.59%. Also, the inhibition in assay [7] turned out to be 0.5%; in assay [8], 5.74%; in assay [9] it was 4.97%; in assay [10], 12.7%.

The record behind these values is ChEMBL document CHEMBL1961873, “Compounds: GSK PKIS; Assays: Nanosyn kinase panel” (2012).
